Laboratory results published in the supplement of paper PMC4840960.
Where a name gives a salt, the structure may show the parent alone.

test system: E18 rat cortical neuron-glia co-culture; assay: fiber score / MBP score (myelination specific beyond OL differentiation) (ratio); higher = more myelination-specific MBP alignment; details: 5 µM; treatment time: 8 days (DIV5-DIV13)
Procedure, shortened: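 Papain-dissociated primary E18 rat cortical co-cultures, plated at 20,000 cells/well on poly-d-lysine/laminin 96-well plates, were exposed to library compounds at 1 or 5 µM in myelination medium between DIV5 and DIV13. Following fixation in 4 % paraformaldehyde, cultures were stained for MBP, Olig2 and DAPI, and four 10X fields per well were analysed in duplicate wells. Values are the ratio of fiber score (continuous MBP fiber length per Olig2+ nucleus) to MBP score (thresholded MBP area × intensity per Olig2+ nucleus).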

SMILES | fiber score / MBP score
O=C(O)c1cc(=O)c2c(OCC(O)COc3cccc4oc(C(=O)O)cc(=O)c34)cccc2o1 [Cromolyn Sodium] | 0.409
COC(=O)C1=C(C)NC(C)=C(C(=O)OCCN(C)Cc2ccccc2)C1c1cccc([N+](=O)[O-])c1 (stereo not drawn) [Nicardipine] | 0.824
CN1CCN2c3ncccc3Cc3ccccc3C2C1 (stereo not drawn) [Remergil] | 0.663
O=c1[nH]cnc2c1ncn2[C@H]1CC[C@@H](CO)O1 [2',3'-Dideoxyinosine] | 0.869
COc1cc(C[C@@H](CO)[C@H](CO)Cc2ccc(O)c(OC)c2)ccc1O [Secoisolariciresinol] | 0.777
Nc1nc(N)nc(-c2cc(Cl)ccc2Cl)n1 [Irsogladine] | 0.877
C=CC1=C(C(=O)O)N2C(=O)[C@@H](NC(=O)/C(=N\OCC(=O)O)c3csc(N)n3)[C@H]2SC1 [Cefixime] | 1.4
CCCOc1ccc(C(=O)OCCN(CC)CC)cc1N [Proxymetacaine] | 0.433
CCc1cc(C(N)=S)ccn1 [Ethionamide] | 1.1
CC(COc1ccccc1Cc1ccccc1)N1CCCCC1 (stereo not drawn) [Benproperine] | 0.819
CC(=O)NC[C@H]1CN(c2ccc(N3CCOCC3)c(F)c2)C(=O)O1 [linezolid] | 0.929
CC(C)(S)[C@@H](N)C(=O)O [Penicillamine] | 0.926
CCCC(=O)Nc1ccc(OCC(O)CNC(C)C)c(C(C)=O)c1 (stereo not drawn) [Acebutolol] | 0.796
CC(C)(C)NCC(O)c1cc(O)cc(O)c1 (stereo not drawn) [Terbutaline] | 0.251
CC(=O)OCC(=O)[C@@]12OC(C)(C)O[C@@H]1C[C@H]1[C@@H]3C[C@H](F)C4=CC(=O)C=C[C@]4(C)[C@@]3(F)[C@@H](O)C[C@@]12C [Fluocinonide] | 0.291
CC(=O)CC(c1ccccc1)c1c(O)c2ccccc2oc1=O (stereo not drawn) [Warfarin] | 0.623
CN(C)CC/C=C1/c2ccccc2COc2ccc(CC(=O)O)cc21 [Olopatadine] | 0.936
CCN1CCCC1CNC(=O)c1cc(S(N)(=O)=O)ccc1OC (stereo not drawn) [Sulpiride] | 0.751
C[C@]12CCC(=O)C=C1CC[C@@H]1[C@@H]2CC[C@@]2(C)[C@H]1CC[C@]2(O)C(=O)CO [Cortodoxone] | 0.781

SMILES | fiber score / MBP score
CCOc1cc(N)c(Cl)cc1C(=O)NCC1CN(Cc2ccc(F)cc2)CCO1 (stereo not drawn) [Mosapride] | 0.556
COc1ccc(Cl)cc1C(=O)NCCc1ccc(S(=O)(=O)NC(=O)NC2CCCCC2)cc1 [Glyburide] | 0.835
Cc1ccc(N(CC2=NCCN2)c2cccc(O)c2)cc1 [Phentolamine] | 0.56
CC(=O)O[C@H]1C[C@@H]2CC[C@@H]3[C@H](CC[C@@]4(C)[C@H]3C[C@H]([N+]3(C)CCCCC3)[C@@H]4OC(C)=O)[C@@]2(C)C[C@@H]1N1CCCCC1 [Vecuronium Bromide] | 0.791
CC(=O)[C@@]1(O)CC[C@H]2[C@@H]3C[C@H](C)C4=CC(=O)C=C[C@]4(C)[C@@]3(F)[C@@H](O)C[C@@]21C [Fluorometholone] | 0.856
C[C@@](Cc1ccc(O)c(O)c1)(NN)C(=O)O [Carbidopa] | 0.776
CCCCC[C@H](O)/C=C/[C@H]1[C@H](O)CC(=O)[C@@H]1CCCCCCC(=O)O [Alprostadil] | 0.695
O=C1Nc2ccccc2/C1=C1/Nc2ccccc2C1=O [Indirubin] | 0.71
CCC1=C(C)CN(C(=O)NCCc2ccc(S(=O)(=O)NC(=O)N[C@H]3CC[C@H](C)CC3)cc2)C1=O [Glimepiride] | 0.96
COc1c2occc2cc2ccc(=O)oc12 [Methoxsalen] | 0.29
CNC(=C[N+](=O)[O-])NCCSCc1ccc(CN(C)C)o1 [Ranitidine] | 1.03
O=C1CC[C@@H](C(=O)N2CSC[C@H]2C(=O)O)N1 [Pidotimod] | 0.881
CN1CCC(=C2c3ccccc3CCc3sccc32)CC1 [Pizotyline] | 0.636
Cc1ccnc2c1NC(=O)c1cccnc1N2C1CC1 [Nevirapine] | 0.851
O=C(O)COCCN1CCN(C(c2ccccc2)c2ccc(Cl)cc2)CC1 (stereo not drawn) [Cetirizine] | 1.11
CC(C)/N=c1\cc2n(-c3ccc(Cl)cc3)c3ccccc3nc-2cc1Nc1ccc(Cl)cc1 [Clofazimine] | 0.962
CC1CCN(CCCC(=O)c2ccc(F)cc2)CC1 [Melperone hydrochloride] | 0.519
CCC(=O)O[C@@H]1CC(=O)O[C@H](C)C/C=C/C=C/[C@H](O)[C@H](C)C[C@H](CC=O)[C@H](O[C@@H]2O[C@H](C)[C@@H](O[C@H]3C[C@@](C)(O)[C@@H](OC(=O)CC)[C@H](C)O3)[C@H](N(C)C)[C@H]2O)[C@H]1OC [Midecamycin] | 1.13
CCN1CCN(c2cc3c(cc2F)c(=O)c(C(=O)O)cn3C2CC2)CC1 [Enrofloxacin] | 0.516
